# Activity calls are given as the source filed them. Unless noted, no rule for the calls is given here.
# What was measured:
# [1] = compounds binding Alexa647 anti-His antibody – biochemical, small-molecule microarray, 635 nm fluorescence, artefact control for SMM control protein annotation, primary screen (AID 1128); conditions: higher = more signal;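 also: score merges feature fluorescence with signal-to-noise for each printed compound spot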
# [2] = tested on: Human papillomavirus type 1a E7 protein (residues 1-88); assay: HPV1a E7 small-molecule binders, primary screen, biochemical, small-molecule microarray, residues 1-88, 635 nm (AID 1129); conditions: small-molecule microarray binding, fluorescence 635 nm; higher = more signal
# [3] = molecular target: Focal adhesion kinase 1 (Homo sapiens) (UniProt Q05397); assay: PTK2 protein binding on printed compound slides – biochemical, small-molecule microarray, 635/667 nm fluorescence, BSA, DTT, primary screen (AID 1130); conditions: 635 nm fluorescence, higher = more signal;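 also: composite of spot emission at 667 nm and signal to noise over triplicate slides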
# Chain of Focal adhesion kinase 1 (Homo sapiens) (Q05397 whole entry, looked up): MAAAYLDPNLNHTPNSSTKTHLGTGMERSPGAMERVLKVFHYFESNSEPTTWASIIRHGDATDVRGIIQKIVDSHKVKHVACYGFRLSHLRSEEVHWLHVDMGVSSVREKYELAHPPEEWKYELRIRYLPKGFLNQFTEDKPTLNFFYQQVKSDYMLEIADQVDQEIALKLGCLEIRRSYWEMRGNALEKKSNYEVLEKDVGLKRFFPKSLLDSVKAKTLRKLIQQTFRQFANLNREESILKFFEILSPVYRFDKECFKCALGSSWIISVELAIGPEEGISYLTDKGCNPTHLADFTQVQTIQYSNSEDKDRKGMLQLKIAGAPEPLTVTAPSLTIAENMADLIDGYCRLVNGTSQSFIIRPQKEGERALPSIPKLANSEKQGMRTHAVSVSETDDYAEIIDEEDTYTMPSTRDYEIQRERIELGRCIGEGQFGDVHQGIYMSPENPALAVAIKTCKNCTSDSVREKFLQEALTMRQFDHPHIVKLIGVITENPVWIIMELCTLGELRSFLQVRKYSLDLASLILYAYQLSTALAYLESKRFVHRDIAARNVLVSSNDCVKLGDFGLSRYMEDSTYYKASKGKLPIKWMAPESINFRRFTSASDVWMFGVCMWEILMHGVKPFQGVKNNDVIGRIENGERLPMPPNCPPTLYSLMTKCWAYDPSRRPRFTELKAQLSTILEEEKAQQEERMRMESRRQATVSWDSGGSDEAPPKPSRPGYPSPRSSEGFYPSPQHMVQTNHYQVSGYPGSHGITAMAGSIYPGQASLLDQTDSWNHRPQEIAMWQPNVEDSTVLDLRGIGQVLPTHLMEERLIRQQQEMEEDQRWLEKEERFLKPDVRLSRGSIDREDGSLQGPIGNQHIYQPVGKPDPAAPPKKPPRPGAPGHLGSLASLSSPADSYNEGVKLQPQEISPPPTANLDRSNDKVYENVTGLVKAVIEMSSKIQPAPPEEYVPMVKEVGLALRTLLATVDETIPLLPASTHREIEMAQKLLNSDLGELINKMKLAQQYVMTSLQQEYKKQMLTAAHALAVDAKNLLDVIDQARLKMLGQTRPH
# [4] = tested on: Fibrinogen (Alexa647-labelled); assay: Alexa647-fibrinogen binding to printed small molecules – biochemical, small-molecule microarray, 635/667 nm fluorescence, artefact control for SMM control-protein annotation, profiling panel (AID 1131); conditions: fibrinogen-A647 binding fluorescence, higher = more signal;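 also: z-score merges 667 nm fluorescence with per-spot signal-to-noise over triplicate slides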
# [5] = molecular target: Follistatin (Homo sapiens) (UniProt P19883); assay: FST protein binding to printed compounds – biochemical, small-molecule microarray, 635/667 nm fluorescence, primary screen (AID 1132); conditions: 635 nm fluorescence, higher = more signal
# Chain of Follistatin (Homo sapiens) (P19883 whole entry, looked up): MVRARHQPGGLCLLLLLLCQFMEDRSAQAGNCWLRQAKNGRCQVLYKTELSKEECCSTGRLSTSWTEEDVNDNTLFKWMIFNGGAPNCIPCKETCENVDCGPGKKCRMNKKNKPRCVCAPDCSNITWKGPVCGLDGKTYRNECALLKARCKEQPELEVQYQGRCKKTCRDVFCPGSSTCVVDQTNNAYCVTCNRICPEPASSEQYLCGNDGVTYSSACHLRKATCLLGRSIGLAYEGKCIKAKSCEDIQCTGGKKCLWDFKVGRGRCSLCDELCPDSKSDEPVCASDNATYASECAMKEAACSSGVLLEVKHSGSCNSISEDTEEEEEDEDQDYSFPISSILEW
# [6] = molecular target: Fibroblast growth factor 2 (Homo sapiens) (UniProt P09038); assay: basic fibroblast growth factor binding to printed compounds – biochemical, small-molecule microarray, 635/667 nm fluorescence, primary screen (AID 1133); conditions: FGF2, fluorescence 635/667, higher = more signal
# Chain of Fibroblast growth factor 2 (Homo sapiens) (P09038 whole entry, looked up): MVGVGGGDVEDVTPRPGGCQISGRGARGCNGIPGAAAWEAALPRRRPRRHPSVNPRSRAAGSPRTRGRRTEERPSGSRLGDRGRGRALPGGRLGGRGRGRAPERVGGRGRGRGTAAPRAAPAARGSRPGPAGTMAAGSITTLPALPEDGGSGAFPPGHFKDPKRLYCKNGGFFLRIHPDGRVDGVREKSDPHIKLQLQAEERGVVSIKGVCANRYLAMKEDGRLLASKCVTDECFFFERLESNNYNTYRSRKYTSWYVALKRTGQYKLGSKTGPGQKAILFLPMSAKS
# [7] = JC-1 mitochondrial potential readout, lung cancer cells – cell-based, A549, JC-1 fluorescence, basal, 24 h, 100 nL, profiling panel (AID 1138); conditions: higher = more signal;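 also: A549 lung adenocarcinoma cells under basal conditions with no added stimulus; test concentration not given here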
# Lefty1 = Lefty1 protein binding to printed compounds – biochemical, small-molecule microarray, 635/667 nm fluorescence, primary screen (AID 1139); conditions: fluorescence 635/667, higher = more signal
# [8] = tested on: wheat germ agglutinin (Triticum aestivum), Alexa647-labelled; assay: Alexa647-WGA lectin binding to printed small molecules – biochemical, small-molecule microarray, 635/667 nm fluorescence, artefact control for SMM control-protein annotation, profiling panel (AID 1140); conditions: WGA-A647 binding, 635 nm fluorescence, higher = more signal;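 also: score merges 667 nm feature emission with signal to noise over triplicate slides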
# [9] = molecular target: Luciferin 4-monooxygenase (Photinus pyralis) (UniProt P08659); assay: inhibition of purified Photinus pyralis luciferase – biochemical, luminescence, purified enzyme, 2006 set, primary screen (AID 1141); conditions: purified firefly luciferase, SteadyGlo luminescence, 30 min; higher = more signal, called active from +8 up or from −8 down;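 also: cell-free assay with purified firefly luciferase at 100 ng per well in PBS; test concentration not given here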
# Chain of Luciferin 4-monooxygenase (Photinus pyralis) (P08659 whole entry, looked up): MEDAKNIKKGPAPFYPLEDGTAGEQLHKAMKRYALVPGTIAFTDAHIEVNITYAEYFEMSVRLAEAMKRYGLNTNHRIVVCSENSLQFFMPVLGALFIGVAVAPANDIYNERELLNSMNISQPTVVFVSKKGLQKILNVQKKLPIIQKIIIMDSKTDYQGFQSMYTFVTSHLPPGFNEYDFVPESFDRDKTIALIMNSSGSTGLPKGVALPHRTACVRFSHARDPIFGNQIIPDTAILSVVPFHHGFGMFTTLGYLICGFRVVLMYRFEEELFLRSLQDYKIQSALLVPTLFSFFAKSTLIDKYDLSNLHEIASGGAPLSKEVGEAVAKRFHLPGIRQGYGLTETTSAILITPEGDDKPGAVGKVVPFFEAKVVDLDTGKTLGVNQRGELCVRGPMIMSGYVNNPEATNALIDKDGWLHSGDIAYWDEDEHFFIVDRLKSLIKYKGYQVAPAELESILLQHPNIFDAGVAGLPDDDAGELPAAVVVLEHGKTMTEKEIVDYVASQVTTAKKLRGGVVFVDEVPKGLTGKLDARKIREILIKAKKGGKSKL
# [10] = tested on: Wnt5a (protein binding on small-molecule microarray); assay: small molecules binding Wnt5a protein – biophysical, small-molecule microarray, 635/667 nm fluorescence, primary screen (AID 1142); conditions: 635 nm fluorescence, higher = more signal;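 also: fluorescence read at 667 nm with signal to noise per printed feature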
# [11] = ATP-based viability of Huh7 replicon cells – cell-based, CellTiter-Glo luminescence, basal, 48 h, cytotoxicity control for HCV replication inhibitor project, primary screen (AID 1143); conditions: higher = more signal, called active from +8 up or from −8 down;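 also: Huh7 hepatoma cells carrying a hepatitis C replication reporter with no stimulus; test concentration not given here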
# [12] = Pseudomonas biofilm growth suppression – PAO1 strain, BacTiter-Glo luminescence, LB-PBS, primary screen (AID 1144); conditions: P. aeruginosa PAO1 biofilm, 12 h, higher = more signal
# [13] = basal CRE-LacZ reporter activity in PC12 – cell-based, unstimulated, primary screen (AID 1145); conditions: no forskolin, luminescence, 4.5 h, higher = more signal, called active from +8 up or from −8 down
# [14] = forskolin-driven CRE-LacZ activity in PC12 – cell-based, CRE-LacZ reporter, forskolin-stimulated, primary screen (AID 1146); conditions: luminescence, 4.5 h, higher = more signal, called active from +8 up or from −8 down;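 also: PC12 cells with 6xCRE LacZ reporter stimulated by forskolin 10 µM; beta-galactosidase reporter signal reflecting CREB driven transcription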
# [15] = molecular target: Streptavidin (Streptomyces avidinii) (UniProt P22629); assay: compounds binding control protein streptavidin – biophysical, small-molecule microarray, 635/667 nm fluorescence, artefact control for SMM compound annotation, primary screen (AID 1147); conditions: higher = more signal;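 also: signal reflects streptavidin binding to arrayed compounds as a control protein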
# Chain of Streptavidin (Streptomyces avidinii) (P22629 whole entry, looked up): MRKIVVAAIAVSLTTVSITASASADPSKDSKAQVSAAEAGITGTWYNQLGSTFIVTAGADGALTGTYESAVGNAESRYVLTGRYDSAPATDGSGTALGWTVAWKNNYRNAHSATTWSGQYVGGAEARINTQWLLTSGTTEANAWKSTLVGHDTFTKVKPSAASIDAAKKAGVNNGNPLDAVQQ
# [16] = probe aInhba binding on compound microarray – biochemical, small-molecule microarray, 635/667 nm fluorescence, primary screen (AID 1148); conditions: higher = more signal;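 also: score merges 667nm spot fluorescence with signal-to-noise for antibody binding to printed compounds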
# Torsin-1A (Homo sapiens) [17] = molecular target: Torsin-1A (Homo sapiens) (UniProt O14656); assay: TOR1A wild-type binding on microarray – cell lysate, small-molecule microarray, lysate, 635/667 nm, primary screen (AID 1149); conditions: COS7 hTOR1A-WT lysate, 635 nm fluorescence, higher = more signal
# Chain of Torsin-1A (Homo sapiens) (O14656 whole entry, looked up): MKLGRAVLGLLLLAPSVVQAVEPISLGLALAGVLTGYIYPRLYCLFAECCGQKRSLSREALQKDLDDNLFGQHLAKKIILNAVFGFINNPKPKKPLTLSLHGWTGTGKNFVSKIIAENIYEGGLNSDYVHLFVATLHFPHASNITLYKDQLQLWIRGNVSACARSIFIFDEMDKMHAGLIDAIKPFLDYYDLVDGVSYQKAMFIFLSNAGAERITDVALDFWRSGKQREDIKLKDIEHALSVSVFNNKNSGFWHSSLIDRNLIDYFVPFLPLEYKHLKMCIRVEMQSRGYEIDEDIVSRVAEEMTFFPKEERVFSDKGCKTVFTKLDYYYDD
# Torsin-1A (Homo sapiens) [18] = molecular target: Torsin-1A (Homo sapiens) (UniProt O14656); assay: torsin A mutant lysate binding on microarrays – cell lysate, small-molecule microarray, COS7 lysate, 635/667 nm fluorescence, primary screen (AID 1150); conditions: COS7 hTOR1A mutant lysate, 635 nm fluorescence, higher = more signal;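 also: score pools 667 nm emission and signal to noise measuring lysate protein binding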
# [19] = tested on: Sonic hedgehog protein (Shh); assay: Sonic hedgehog microarray binding compounds – biochemical, small-molecule microarray, 635/667 nm fluorescence, primary screen (AID 1151); conditions: 635 nm fluorescence, higher = more signal;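 also: Shh protein binding to compounds spotted on small-molecule microarray slides; score combines spot fluorescence intensity with signal-to-noise across triplicate slides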
Structure (SMILES),composite z-score [1],composite z-score [2],composite z-score [3],composite z-score [4],composite z-score [5],composite z-score [6],z-score [7],composite z-score (Lefty1),composite z-score [8],z-score [9],composite z-score [10],z-score [11],z-score [12],z-score [13],z-score [14],composite z-score [15],composite z-score [16],composite z-score (Torsin-1A (Homo sapiens) [17]),composite z-score (Torsin-1A (Homo sapiens) [18]),composite z-score [19]
CC(CCC(=O)OC[C@H]1O[C@H](C#Cc2ccccc2)C=C[C@@H]1Oc1ccc(C)cc1)=NO[C@@H](C)c1cn([C@H](CO)Cc2ccccc2)nn1,1.35,0.0769,0.0915,0.716,0.335,0.61,-0.97,0.393,0.587,0.991 (inactive),0.204,-2.82 (inactive),-1.07 (inactive),1.07 (inactive),0.0061 (inactive),0.258,-0.003,-0.323,-0.146,0.316
CC(C)[C@H](NC(=O)OC(C)(C)C)[C@@H](O)CC(=O)OC(C)(C)C,-0.105,-1.47,-0.563,-0.808,-0.275,-0.394,-1.25,0.123,-0.339,-0.0331 (inactive),-0.417,-0.49 (inactive),-0.896 (inactive),0.293 (inactive),0.337 (inactive),-0.14,-0.152,-0.781,-0.448,-0.463
COc1ccc(O[C@H]2C=C[C@@H](c3ccccc3)O[C@@H]2COC(=O)CCC(C)=NOCC[C@@H]2C=C[C@H](OC(C)=O)[C@@H](COC(C)=O)O2)cc1,0.545,-0.129,0.151,0.351,0.612,0.168,0.213,0.342,0.193,1.03 (inactive),-0.0096,-1.06 (inactive),0.57 (inactive),0.918 (inactive),0.378 (inactive),0.0903,-0.0736,1.56,0.43,0.661
C=CC[C@@H]1C=C[C@H](ON=C[C@@H](OC)[C@H](C)C=CCC(=O)OC)[C@@H](CO)O1,-0.179,0.296,0.191,-0.613,0.234,0.13,-0.019,0.566,-1.06,0.191 (inactive),0.313,0.669 (inactive),0.0583 (inactive),-0.957 (inactive),-0.385 (inactive),-0.259,0.157,0.434,0.352,0.224
COc1ccc([Si](C)(C)[C@H]2[C@H](CC(=O)N3CCC[C@H]3CO)O[C@@]3(C(=O)N(Cc4cccc(N5C(=O)COc6ccccc65)c4)c4ccccc43)[C@@H]2C)cc1,0.514,0.885,0.392,-0.07,0.727,1.68,4.31,0.994,-0.32,-2.36 (inactive),0.156,-2.16 (inactive),-0.201 (inactive),7.18 (inactive),-1.22 (inactive),0.0527,-0.157,0.419,0.889,1.92
CO[C@H]1COC(=O)[C@@H]2CCCN2C(=O)[C@@H](C)COC(=O)CC=C[C@@H]1C,1.42,-0.217,-0.114,0.112,1.02,1.46,-0.409,0.898,-0.114,1.29 (inactive),0.055,0.321 (inactive),-0.556 (inactive),-0.892 (inactive),-0.0307 (inactive),0.457,-0.0136,1.24,0.219,2.14
CO[C@H]1COC(=O)[C@H](C)NC(=O)[C@@H](C)COC(=O)CC=C[C@@H]1C,-0.133,-0.0179,-0.274,-0.177,0.598,1.34,-0.855,0.572,-0.114,0.514 (inactive),-0.185,-0.068 (inactive),-0.865 (inactive),0.341 (inactive),-0.178 (inactive),-0.356,-0.016,1.24,0.296,1.47
CO[C@H]1O[C@H](CO)[C@@H](OC(=O)Nc2ccc3c(c2)OCO3)[C@H](OC(=O)Nc2ccccc2-c2ccccc2)[C@@H]1OC(=O)Nc1ccccc1-c1ccccc1,1.84,1.18,0.195,0.987,1.14,1.68,-0.604,0.186,1,-0.485 (inactive),0.492,-3.03 (inactive),-0.176 (inactive),0.54 (inactive),-0.528 (inactive),1.08,0.124,0.957,1.17,0.672
CC(=O)OC[C@H]1O[C@H](CCON=C(C)CCC(=O)OC[C@H]2O[C@H](C#Cc3ccccc3)C=C[C@@H]2Oc2ccc(C)cc2)C=C[C@@H]1OC(C)=O,0.0004,0.125,0.369,0.185,0.496,0.592,-0.518,0.802,0.0698,0.54 (inactive),0.0159,-0.474 (inactive),0.037 (inactive),0.894 (inactive),0.452 (inactive),0.238,-0.231,0.595,0.139,0.688
CC(C)CON=C1C[C@@H](O)[C@@H](O)[C@@H]2[C@@H]3C(=O)N(Cc4ccccc4)C(=O)[C@@H]3CC[C@@H]12,0.705,0.633,0.528,-0.598,-0.163,0.239,-0.762,0.516,0.0615,1.12 (inactive),0.0819,0.674 (inactive),0.579 (inactive),-0.203 (inactive),0.462 (inactive),-0.354,-0.071,0.407,0.16,0.305

# From PubChem BioAssay
